This is an account of results in the supplement of paper PMC13380429.

Assay [1] concerns Vero E6 infected with SARS-CoV-2. Kind of assay: morphology score (similarity to uninfected cells); higher = more like uninfected cells. The settings on record: 24 h.
Assay [2] shares this test system. Kind of assay: SARS-CoV-2 infection rate relative to infected DMSO; higher = more infection, active = 60 or less. The settings on record: 24 h.

In the case of `CC1(C)CC(=O)c2c(C(F)(F)F)nn(-c3ccc(C(N)=O)c(N[C@H]4CC[C@H](O)CC4)c3)c2C1` (10 µM), the morphology score in assay [1] was determined as 0.196. Moreover, the SARS-CoV-2 infection rate in assay [2] is 102% (inactive).

Take `Cc1c(-c2ccc(O)cc2)n(Cc2ccc(OCCN3CCCCCC3)cc2)c2ccc(O)cc12` [bazedoxifene] (0.833333 µM): in assay [1], the morphology score was determined as 0.201. The SARS-CoV-2 infection rate in assay [2] is 101% (inactive).

Consider `CC(NCCC(c1ccccc1)c1ccccc1)c1ccccc1` (stereo not given) [fendiline] (10 µM), for which, in assay [1], the morphology score stood at 0.771. In addition, in assay [2], the SARS-CoV-2 infection rate is 44% (active).

For `C[C@]12CC[C@H](O)C[C@H]1CC[C@@H]1[C@@H]2CC[C@]2(C)[C@@H](c3ccc(=O)oc3)C[C@H]3O[C@]132` [resibufogenin] (10 µM), in assay [1], the morphology score was -0.241. In assay [2], the SARS-CoV-2 infection rate is 110% (inactive).

`O=C(CN1CCNCC1)NC1CCCCC1` [esaprazole] (10 µM) had a morphology score in assay [1] of 0.0266. Moreover, in assay [2], the SARS-CoV-2 infection rate was 104% (inactive).

As for `CCN(CC)CCCC(C)Nc1nc(C)cc(Nc2ccc3nc(C)cc(N)c3c2)n1` (stereo not given) (10 µM), in assay [1], the morphology score is -0.115. For the same molecule, in assay [2], the SARS-CoV-2 infection rate is 110% (inactive).

Take `COc1nc(C)cnc1NS(=O)(=O)c1cccnc1-c1ccc(-c2nnco2)cc1` [zibotentan] (10 µM): the morphology score in assay [1] worked out at 0.109. Also, the SARS-CoV-2 infection rate in assay [2] was 120% (inactive).

`CC(C)Cc1ccc([C@@H](C)C(=O)NS(C)(=O)=O)cc1` [reparixin] (10 µM): in assay [1], the morphology score was determined as 0.135. The SARS-CoV-2 infection rate in assay [2] was 100% (inactive).

`CCCC(=O)C1(c2ccccc2)CCN(C(=O)[C@@H](Cc2ccc(OC)cc2)NC(=O)[C@@H](N)Cc2cncn2C)CC1` (10 µM) displayed a morphology score in assay [1] of 0.106. The SARS-CoV-2 infection rate in assay [2] was 98% (inactive).

As for `Nc1ccccc1S(N)(=O)=O` [2-aminobenzenesulfonamide] (10 µM), the morphology score in assay [1] was -0.162. The SARS-CoV-2 infection rate in assay [2] is 108% (inactive).
